Laboratory results reported in PubChem BioAssay AID493011 (Sanford-Burnham Center for Chemical Genomics, 2011).
Hit rate of the full screen: of about 330,000 compounds, about 1,400 (0.42%) were called active.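 How the source made its calls: active means at least 40% inhibition at 20 µM here, with at most 30% in a related deaminase screen; inactive means the rest.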 The sample as a whole holds a higher share of actives than the screen did.

Molecular target: DNA dC->dU-editing enzyme APOBEC-3A (Homo sapiens) (UniProt P31941)
Assay: blockers of A3A cytidine deamination on DNA – biochemical, FAM/TAMRA oligo cleavage fluorescence, selectivity assay for APOBEC3G inhibitor project, primary screen (AID 493011);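 further: plate controls were A3A with DMSO for no effect and wells lacking A3A enzyme for full effect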
Settings: recombinant A3A, FAM/TAMRA ssDNA deamination fluorescence; at 20 µM; active compounds read high

DNA dC->dU-editing enzyme APOBEC-3A (Homo sapiens), sequence (P31941 whole entry, looked up): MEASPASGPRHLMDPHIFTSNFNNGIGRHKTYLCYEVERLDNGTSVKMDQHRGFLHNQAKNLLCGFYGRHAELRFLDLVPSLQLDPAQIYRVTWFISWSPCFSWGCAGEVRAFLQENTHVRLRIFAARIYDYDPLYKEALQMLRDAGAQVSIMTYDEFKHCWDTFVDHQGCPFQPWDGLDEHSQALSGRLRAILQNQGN

Row | SMILES | inhibition
1 | CCCCN(C(=O)c1ccc2ccccc2c1)c1c(N)n(CCCC)c(=O)[nH]c1=O | -4.05% (inactive)
2 | CCOC(=O)c1ccc(NC(=O)Cn2cnc3cc(C)c(C)cc32)cc1 | 3.16% (inactive)
3 | C[N+]1(CC(O)COc2ccccc2)CCN(C(=O)c2ccc([N+](=O)[O-])cc2)CC1 (stereo unspecified) | 67.8% (active)
4 | COc1ccc(C)cc1NC(=O)CN1c2cccc3cccc(c23)S1(=O)=O | -2.73% (inactive)
5 | Cc1ccc(C(=O)NC(=S)Nc2ccc3[nH]c(=O)[nH]c3c2)cc1C | -1.4% (inactive)
6 | O=C(CSc1nccc(=O)[nH]1)Nc1ccc(N2CCOCC2)c(Cl)c1 | 50% (active)
7 | COc1ccccc1CNC(=O)CCCN1C(=O)NC2(CCCC2)C1=O | -3.53% (inactive)
8 | CC(=O)c1c(C)n(-c2ccc(N(C)C)cc2)c2ccc(OCC(N)=O)cc12 | -1.38% (inactive)
9 | COc1cc(C(CCN2CCN(c3ccccc3)CC2)c2c(OC)cc(OC)c3ccc(=O)oc23)cc(OC)c1OC (stereo unspecified) | -5.74% (inactive)
10 | COc1ccccc1CNC(=O)c1ccc(CS(=O)(=O)c2ccccc2)o1 | 3.87% (inactive)
11 | CC(Oc1ccc(F)cc1)C(=O)Nc1cc(S(=O)(=O)N2CCOCC2)ccc1N1CCN(C)CC1 (stereo unspecified) | 63.9% (active)
12 | N#Cc1c(NC(=O)c2ccc(N3CCOCC3)c([N+](=O)[O-])c2)sc2c1CCCC2 | 2.01% (inactive)
13 | CC(C)c1ccc(NC(=O)C2CCCN(S(=O)(=O)c3cccnc3)C2)cc1 (stereo unspecified) | 3.03% (inactive)
14 | CCCCn1c(N)c(N(CC(C)C)C(=O)C2CSC3(C)CCC(=O)N23)c(=O)[nH]c1=O (stereo unspecified) | 7.64% (inactive)
15 | C=CC1=C(C(=O)O)N2C(=O)[C@@H](NC(=O)/C(=N/OCC(=O)O)c3csc(N)n3)[C@H]2SC1 | 57.5% (active)
16 | O=C(Nc1ccc(Cl)cc1)Nc1ccc(Oc2cccnc2)nc1 | -3.23% (inactive)
17 | COc1ccc(CCNC(=O)COC(=O)/C=C/c2cccs2)cc1OC | 48.9% (active)
18 | Cc1cnc(C(=O)OCC(=O)NCCCc2ccccc2)cn1 | -5.14% (inactive)
19 | CCOc1ccc(C2C3=C(CCCC3=O)N(CC(=O)O)C3=C2C(=O)CCC3)cc1 | 5.98% (inactive)
20 | Cc1ccc(-c2ccc(=O)n(CC(=O)NCCCN3CCCCC3)n2)cc1 | -1.5% (inactive)
21 | CCOc1ccc(C)cc1S(=O)(=O)NC1CCCCCC1 | 0.216% (inactive)
22 | CN(CC(=O)Nc1ccc(F)c(F)c1F)C(=O)C1CC(=O)N(C2CCCC2)C1 (stereo unspecified) | 0.598% (inactive)
23 | COc1ccccc1CNC(=O)C1CCN(C(=O)[C@@H]2Cc3ccccc3CN2)CC1 | -2.15% (inactive)

Row | SMILES | inhibition
24 | CC1(C)Oc2ccc3ccc(=O)oc3c2/C(=C/NCCO)C1=O | 55.6% (active)
25 | Cc1nnc(CN(C)Cc2cn[nH]c2-c2ccc(-c3ccccc3)cc2)o1 | 1.98% (inactive)
26 | O=C(CNC(=O)c1ccc(Br)o1)Nc1ccccc1 | -8.36% (inactive)
27 | O=C(CSc1ccc([N+](=O)[O-])cn1)Nc1ccc(N2CCOCC2)c(Cl)c1 | -1.64% (inactive)
28 | O=C(COC(=O)c1ncc(Cl)c(Cl)c1Cl)NNC(=O)c1ccccc1 | 2.14% (inactive)
29 | COCCn1c(SCC(=O)N2CCCCCC2)nc2c(c1=O)SCC2 | -5.21% (inactive)
30 | CCNC(=O)COC(=O)CCNC(=O)c1cccc(C)c1 | 82.3% (active)
31 | CCOC(=O)c1ccc(NC(=O)CNC(=O)c2ccco2)cc1 | -2.59% (inactive)
32 | Cc1ccc(NC(=O)c2cc([N+](=O)[O-])ccc2Cl)c(O)c1 | 1.45% (inactive)
33 | Cc1ccc(C(=O)N/N=C/c2cccc3ccccc23)cn1 | -4.44% (inactive)
34 | CCCCNC(=O)CSc1nc2ccc(NC(=O)CSc3nnc(N)s3)cc2s1 | 75.7% (active)
35 | Cc1ccc(N/N=C2\COC(C)(C)CC2=O)cc1 | -3.88% (inactive)
36 | COC(=O)c1ccc(NC(=O)CSc2nnc(Cc3cccn3C)n2-c2ccc(F)cc2)cc1 | -0.405% (inactive)
37 | O=C(CN1CCN(S(=O)(=O)c2cc(Cl)ccc2Cl)CC1)c1ccc(O)c(O)c1 | -5.68% (inactive)
38 | CCN(CC)CCCNC(=O)CCn1nc(-c2ccc(Cl)cc2)ccc1=O | 98.8% (active)
39 | COc1ccc(N2C(=O)CC(Nc3ccc(F)cc3)C2=O)c([N+](=O)[O-])c1 (stereo unspecified) | -1.69% (inactive)
40 | CCN1C(=NCC(C)C)N[C@@H](CCc2ccccc2)[C@H](C(=O)NCC(C)C)[C@H]1C | 53.8% (active)
41 | O=C1C2C3C=CC(C4CC34)C2C(=O)N1/N=C/c1ccc(-c2ccccc2[N+](=O)[O-])o1 (stereo unspecified) | -4.49% (inactive)
42 | Cc1c(C)c2ccc(OCC(=O)N3CCN(c4cccc(Cl)c4)CC3)cc2oc1=O | 2.08% (inactive)
43 | O=C(COc1ccccc1)Nc1ccc(N2CCN(C(=O)c3cccs3)CC2)cc1 | 3.22% (inactive)
44 | CC(C)CCN1CCC(C)(NC(=O)c2ccccc2)C1=O (stereo unspecified) | 0.313% (inactive)
45 | CN1CCN(S(=O)(=O)c2cccc(C(=O)Nc3sccc3C#N)c2)CC1 | 0.346% (inactive)
46 | Cc1ccc(NC(=O)COc2ccc(/C=C3/NC(=O)NC3=O)cc2)cc1 | -0.201% (inactive)
